Structures are written as SMILES. This is part of a sample that, as a whole, favours compounds with a hit. Of some 83,000 tested, about 20% had one in any assay.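 Testing used 96-well plates and a 48-hour single-concentration exposure. Example: -40 means 40% of the starting cells died.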 A number with no mark means an inactive call. Active and inactive are the calls of the source.

In this assay the test system is HCT-15 colon. The assay is described as follows: NCI-60 one-dose screen, 48 h (100 = growth as untreated, 0 = no growth, -100 = all killed). The conditions noted are these: 10 µM unless noted. As for the experimental part: Growth inhibition of the HCT-15 human tumor cell line is measured as a screen for anti-cancer activity. Cells are grown in 96 well plates and exposed to the test compound for 48 hours. Compounds are tested at a single concentration, which is 10^-5 M for most compounds. The reported endpoint is percent growth (GI% or GIPRCNT), where numbers from 0 - 100% represent growth inhibition, and numbers from -100% - 0 represent cell death. For example, a value of 40 represents 60% growth inhibition. A value of 0 means no net growth occurred over the course of the experiment. A value of -40 indicates 40% of cells at the beginning of the experiment died by the end of the experiment. A value of -100 means all cells are dead at the end of the experiment.
NCI-60 Human Tumor Cell Lines Screen was performed using the standard one-dose NCI protocol, which is described in more detail at https://dtp.cancer.gov/discovery_development/nci-60/default.htm.
Compounds with GIPRCNT values below 10 were considered active. Activity score was based on GIPRCNT using the following formula: […]
Score is 0 for GIPRCNT values of 100 or above, 50 for GIPRCNT values of 0, and 100 for GIPRCNT values of -100.
As for `Clc1ccc2[nH]c3c(NCCCN4CCOCC4)ncnc3c2c1`, the growth was 84.1%.

On to `C=CC(=O)N[C@@H](Cc1ccc(-c2cc(Cl)cc(Cl)c2)cc1)[C@@H](O)[C@H](O)C(=O)O`, for which the growth was 104%.

On to `COc1ccc(OC)c(Nc2nc3nonc3nc2Nc2cc(OC)ccc2OC)c1`, for which the growth is 73.5%.

Regarding `Cc1cc(-c2ccccc2)cc(SC#N)[n+]1[O-]`, the growth is 24.7%.

`COc1ccccc1C(=O)NC(=S)Nc1ccc(-c2nc3ccccc3[nH]2)cc1`: the growth is 59.5%.

For `C=C1C(=O)O[C@H]2[C@H]1CC/C(COC(=O)NCc1ccc(Cn3c(=O)sn(CCCCl)c3=O)cc1)=C\CC[C@@]1(C)O[C@@H]21`, the growth was 8.02% (active).

On to `Cn1ncc2c(Nc3ccc(Br)cc3)nc(Nc3ccc(Br)cc3)nc21`, for which the growth is 22.4%.

For `CCN(CC)S(=O)(=O)c1ccc(O)c(NC(=O)c2[nH]c(C)c(C(C)=O)c2CCc2ccc(Cl)cc2)c1`, the growth was 42.9%.

As for `CCc1cc(Cc2cc(CC)cc(C(C)(C)C)c2O)c(O)c(C(C)(C)C)c1`, the growth is 13.8%.

As for `C[C@]12CCC(=O)C[C@H]1CC[C@@H]1[C@@H]2CC[C@@]2(C)[C@H]1CC[C@]2(O)C(=O)CO`, the growth is 104%.

As to `CCc1c(C(=O)N[C@@H]2c3cc(Cl)ccc3CC[C@@H]2O)[nH]c(C)c1C(C)=O`, the growth is 41.1%.

As for `N#C/C=C(\c1ccc([N+](=O)[O-])cc1)n1nnc2cc(Cl)c(Cl)cc21`, the growth is -39.1% (active).

On to `CCCCC1COc2cccc3c(SCC(=O)N(C)c4cccc(Cl)c4)cc[n+]1c23` (stereo not given), for which the growth was 101%.

Regarding `OCCCCc1nccc2c1[nH]c1ccccc12`, the growth is 104%.

Regarding `Clc1ccc(-c2nnc(Cn3ccnc3)o2)cc1`, the growth is 94.2%.

Consider `Cl.Fc1c[c-]c(-c2ccccn2)c(F)c1.[Pt].c1ccc([PH+](c2ccccc2)c2ccccc2[PH+](c2ccccc2)c2ccccc2)cc1`, for which the growth was -83.8% (active).

Consider `CCN(CC)CCCNC(=O)c1ccc(N)cc1O`, for which the growth was 96.1%.

As to `Clc1ccc(-c2nnc(-c3ccco3)o2)cc1`, the growth was 112%.

For `COc1ccccc1NC(=O)Nc1ccc(-c2nc3ccccc3o2)cc1`, the growth was 96.9%.

In the case of `O=[N+]([O-])c1ccc(-c2cc3c(Nc4ccc(Cl)c(C(F)(F)F)c4)ncnc3s2)cc1`, the growth was 10.2%.

Consider `CCNCCNc1cc(C2CCCC2)c(C#N)c2nc3ccccc3n12`, for which the growth is 26.8%.

On to `COc1ccc(N(C)c2nc(Cl)nc3cnn(C)c23)cc1`, for which the growth was 9.08% (active).

Consider `COc1ccc(C(=O)/C=C/C23c4ccccc4C(c4ccccc42)C2C(=O)NC(=O)C23)cc1` (stereo not given), for which the growth was 91.3%.

As for `CN1CCN(C(=O)[C@]23CCC(C)(C)C[C@@H]2C2=CC[C@@H]4[C@@]5(C)Cc6c([nH]c7ccccc67)C(C)(C)[C@@H]5CC[C@@]4(C)[C@]2(C)CC3)CC1`, the growth was 81.5%.

As to `CCCCOC(=O)c1ccc(NC(=O)C(C)N2CCOCC2)cc1` (stereo not given), the growth is 108%.

As to `O=C1CSC(c2ccc(O)cc2)N1c1nnc(Cn2cnnc2)o1` (stereo not given), the growth is 110%.

Consider `CCCCCCCCc1cc[n+](CC(=O)c2ccc(Br)cc2)cc1`, for which the growth is 47%.

Turning to `CCOc1ccc(-c2nc3ccc(-c4nc5ccc(N6CCN(C)CC6)cc5[nH]4)cc3[nH]2)cc1OCC`, the growth is 63.7%.

For the compound `Cc1ccc(C)c2c1C(=O)OC2=O`, the growth was 101%.

Regarding `[2H]c1nc(Nc2ncc(F)c(-c3cc(F)c4nc(C)n(C(C)C)c4c3)n2)c([2H])c([2H])c1CN1CCN(C([2H])([2H])C([2H])([2H])[2H])CC1`, the growth was 39.8%.

Turning to `CCCCCCN(CCCCCC)CC(O)c1cccc2ccc(Cl)cc12` (stereo not given), the growth is 53.4%.

For `C=C(C=O)C1CCC2(C(=O)O)CCC3(C)C(CCC4C5(C)CCC(O)C(C)(C)C5CCC43C)C12` (stereo not given), the growth was -15.1% (active).

On to `COc1ccc(Nc2ncc(Br)c(NCCCNC(=O)C3CCC3)n2)cc1`, for which the growth was 21.7%.

For `OC(c1cccc(OCc2ccccc2)c1)c1nnc(-c2ccccc2)o1` (stereo not given), the growth was 90%.

For the compound `O=S(=O)(Nc1ccsc1-c1nc(-c2ccccc2)no1)c1cc(Cl)cc(Cl)c1`, the growth is 91.9%.

With `CCN(CC)c1ccc(Nc2ccc(CC(=O)c3ccccc3)cc2)cc1`, the growth is 88.7%.

In the case of `CO[C@H]1/C=C/O[C@@]2(C)Oc3c(C)c(O)c4c(c3C2=O)C(=O)C(/C=N/N(c2ccccc2)c2ccccc2)=C(NC(=O)/C(C)=C\C=C\[C@H](C)[C@H](O)[C@@H](C)[C@@H](O)[C@@H](C)[C@H](OC(C)=O)[C@@H]1C)C4=O`, the growth is -20.3% (active).

For the compound `NC(=O)c1c(NC(=O)c2ccccn2)sc2c1CCC(=O)C2`, the growth was 13.4%.

Turning to `CC(/C=N/NC(=O)c1cc(-c2ccco2)[nH]n1)=C\c1ccccc1`, the growth was 93.2%.

`O=c1ccn(C2OC(F)(CO)C(O)C2F)c(=O)[nH]1` (stereo not given): the growth is 103%.
